The values that follow come from ChEMBL document CHEMBL3988442, “University of Dundee, Small-Polar-MMV Screening Library” (2021).

SMILES strings stand for the structures. About 13,000 (27%) of roughly 48,000 compounds showed an effect of 50% or more. Some of the results follow.

This assay concerns Wolbachia pipientis. Put plainly: Anti-Wolbachia Cell-Based Screen. Format: functional. Also noted: scale not given: in the data most compounds retested in dose-response had high values. The following applies: 5 µM.
`COCCCn1ccc(NC(=O)NCCc2cccnc2)n1`: the “Percent Effect” value is -2.122%. For `COc1cc(N2CCC3(CCN(Cc4csc(C)n4)C3=O)C2)ncn1.O=C(O)C(F)(F)F` (stereo not given), the “Percent Effect” value stood at 173.5%. Consider `CNC(=O)[C@@H]1C[C@H]2CN(Cc3csc(C)n3)C[C@H]2N1C(C)C.O=C(O)C(F)(F)F.O=C(O)C(F)(F)F`, for which the “Percent Effect” value is given as 116.9%.

In the case of `COc1ccc(CN(C)CC2(O)CCN(C(=O)c3cccn3C)C2)cc1` (stereo not given), the “Percent Effect” value turned out to be -15.88%.

On to `NC(=O)Cc1ccc(OCc2noc(C(=O)N3CCCC3)n2)cc1`, for which the “Percent Effect” value stood at 130.8%.

For `CC(=O)NCC(=O)N1CCOC2(CCCN(c3ccc(C)nn3)C2)C1` (stereo not given), the “Percent Effect” value amounted to 107.9%. For the compound `CCOCc1ccc(NCc2cnc(N3CCN(C)CC3)nc2)cc1`, the “Percent Effect” value is 18.94%. `CC(C)NC(=O)[C@H]1C[C@@H]2[C@@H](C1)OCCN2Cc1cnn(C)c1.O=C(O)C(F)(F)F`: the “Percent Effect” value is given as -20.9%. The value for `NCC1CN(c2nc(-c3ccccc3)nc3c2CCNCC3)CCO1` (stereo not given) was 2.56%; that for `CN(C)S(=O)(=O)N1CCC(c2nnc(C(F)(F)F)o2)CC1` was 9.522%; that for `CCc1nc(CN(C)C(=O)NCc2cccc(NC(C)=O)c2)cs1` was -8.024%. The value for `O=C(NC1CCC1)C1CCC2(CN(C(=O)c3ccno3)C2)O1` (stereo not given) was 2.059%.

As to `Cc1cnc(N2CCCn3c(nnc3Cn3cccn3)C2)nc1`, the “Percent Effect” value is recorded as -6.744%.

As for `Cc1ncsc1CNc1cccc(OCCN2CCCC2)c1`, the “Percent Effect” value is 8.667%. Consider `CCOc1ccc(Cl)c(C(=O)N2CCN(c3ncccn3)CC2)n1`, for which the “Percent Effect” value came out at 79.36%. Regarding `CN1CCC2(CC1)CN(C(=O)c1cccc3cccnc13)CCN2C`, the “Percent Effect” value is reported as -18.03%. Consider `CCOc1ccc(-c2ccnc(CC)n2)cc1C(=O)O`, for which the “Percent Effect” value was -9.54%. Consider `O=C(NC1CC1)C1CCc2nnc(C3CC3)n21` (stereo not given), for which the “Percent Effect” value stood at 105.6%. On to `CN(C)CCn1c2c(ccc1=O)CCN(Cc1cnn(C)c1)CC2.O=C(O)C(F)(F)F.O=C(O)C(F)(F)F`, for which the “Percent Effect” value came to 120.7%. `CCCn1cc(NC(=O)c2cccc(CN3CC=CC3)c2)nn1`: the “Percent Effect” value is -66.35%. Take `O=C(CSc1ccc2c(c1)OCCO2)NS(=O)(=O)c1ccccc1Cl`: the “Percent Effect” value is on record as -4.158%. The same measure for `Cc1nn(C)c(Cl)c1C1CCCN1Cc1cn2ccsc2n1` (stereo not given): 41.71%; for `CCc1nnc(S(=O)(=O)Cc2cc(Cl)c3c(c2)OCO3)n1C`: -5.495%; for `Cc1cc(C2CCNCC2)nc(-c2ccsc2)n1.Cl`: 168.5%. As to `CCOc1ncccc1NC(=O)c1cc(C)c(C)s1`, the “Percent Effect” value is 7.979%.

On to `O=C(O)C(F)(F)F.O=C(c1ccsc1)N1CCC2(CCN(Cc3ccccn3)C2=O)C1` (stereo not given), for which the “Percent Effect” value turned out to be 124%. As to `COC(CNC(=O)c1ccc(NC(C)=O)cc1)c1cccc(Cl)c1` (stereo not given), the “Percent Effect” value is reported as -77.03%. Consider `CC(C)CN1C(=O)CO[C@@H]2CN(C(=O)N(C)C)C[C@H]21`, for which the “Percent Effect” value is given as 9.504%. Turning to `CCN(CC)C(=O)[C@@H]1C[C@H](n2cc(-c3cccc(OC)c3)nn2)CN1`, the “Percent Effect” value is recorded as -3.277%. With `O=C(COC1CCCCC1)Nc1ccn(Cc2ccccn2)n1`, the “Percent Effect” value is -1.457%. As to `Cc1c(C(=O)N2CCCC2c2cnn(C)c2)nnn1-c1ccccc1` (stereo not given), the “Percent Effect” value turned out to be -1.391%. Turning to `CCc1cc(N(C)CCc2noc(C)n2)nc(N2CCOCC2)n1`, the “Percent Effect” value is given as -13.53%.

In the case of `Cc1ccccc1CSc1ncc(Br)c(C(=O)O)n1`, the “Percent Effect” value was found to be 130.2%. `N#Cc1cc2c(=O)n(CC(O)c3cccc(O)c3)ccc2[nH]c1=O` (stereo not given): the “Percent Effect” value came out at -10.2%. As for `COc1cccc(CNC2CCCOc3cc(C)ccc32)n1` (stereo not given), the “Percent Effect” value is -12.28%.

As to `COCCCC(=O)Nc1[nH]nc(-c2ccncc2)c1C`, the “Percent Effect” value was 2.915%. Take `Cc1cc(F)ccc1-n1cc(O)c(C(=O)NCC[S+](C)[O-])n1` (stereo not given): the “Percent Effect” value amounted to 102.5%.

On to `Cc1nc(CCNC(=O)C2CCN(C(C)C)CC2)sc1Cl`, for which the “Percent Effect” value amounted to 3.943%. Consider `CCc1cc(NCCc2ccc(O)cc2)n2nccc2n1`, for which the “Percent Effect” value is 12.11%. `O=C(CCNS(=O)(=O)c1ccccc1)N1CCOC(c2ccccc2)C1` (stereo not given): the “Percent Effect” value amounted to 1.988%.

In the case of `CN(C)C(C(=O)NCCn1cccc1)c1cccc(F)c1` (stereo not given), the “Percent Effect” value is on record as 1.101%. Turning to `CC(C)NC(=O)C1c2c(ncn2C(C)C)CCN1Cc1ccccc1.O=C(O)C(F)(F)F` (stereo not given), the “Percent Effect” value is -4.449%.

With `COc1ccc(C(=O)NS(C)(=O)=O)cc1-c1ccccc1`, the “Percent Effect” value was found to be -13.07%.

Turning to `CN(C)S(=O)(=O)N1CC[C@]2(C[C@@H](OCc3ccccn3)CO2)C1.O=C(O)C(F)(F)F`, the “Percent Effect” value was -10.12%. For `CN(CC1CN(Cc2cn3ccsc3n2)CCO1)c1cccnn1` (stereo not given), the “Percent Effect” value was 13.06%.

As for `COc1ccc(-c2cc3nn(CC(N)=O)c(=O)n3c(C)n2)cc1`, the “Percent Effect” value was 110.8%.

In the case of `CC(C)(C)c1cn(CC2CCCN(c3cnc4ccccc4n3)C2)nn1` (stereo not given), the “Percent Effect” value is on record as 0.2574%. The same measure for `CCN(c1cc(C)cc(C)c1)S(=O)(=O)c1cc(C(=O)O)cs1`: 116.9%; for `COc1cc(CNCC2CNc3ccnn3C2)ccn1` (stereo not given): 104.7%. As for `O=C(NC1CCCC1)c1n[nH]c2c1CNCC2`, the “Percent Effect” value is recorded as -11.08%. On to `CS(=O)(=O)Cc1nc(CNc2c(F)cc(F)cc2F)cs1`, for which the “Percent Effect” value was 22.22%.

`CC(=O)Nc1nc(C(=O)NCc2ccc(N3CCCCCC3)nc2)cs1`: the “Percent Effect” value was 26.65%. As for `COc1cc2c(cc1OC)S(=O)(=O)N(Cc1ccccc1C)C2=O`, the “Percent Effect” value worked out at -3.651%. Turning to `COc1ccccc1OCC(=O)n1ncc(C#N)c1N`, the “Percent Effect” value is given as -0.431%. As to `Cc1cc(C)nc(CNC(=O)C(c2cccnc2)N2CCOCC2)n1` (stereo not given), the “Percent Effect” value stood at 12.66%.
